# Assay results published in publication PMC7862700, “An all-to-all approach to the identification of sequence-specific readers for epigenetic DNA modifications on cytosine”.
# What was measured:
# Test in all cases: DAPPL (digital affinity profiling via proximity ligation, sequencing); 10 mM Tris-HCl pH 7.5, 50 mM NaCl, 1 mM DTT, 4% glycerol, room temperature, 30 min; GST-TFs on glutathione beads, 16-mer random dsDNA library, 0.1% formaldehyde crosslink after washing; high values mean tight binding
# FEV = target: T1, FEV (Homo sapiens, UniProt Q99581 1-238); conditions: protein: recombinant; tags: N-terminal GST; dsDNA, one strand shown
# T1 sequence: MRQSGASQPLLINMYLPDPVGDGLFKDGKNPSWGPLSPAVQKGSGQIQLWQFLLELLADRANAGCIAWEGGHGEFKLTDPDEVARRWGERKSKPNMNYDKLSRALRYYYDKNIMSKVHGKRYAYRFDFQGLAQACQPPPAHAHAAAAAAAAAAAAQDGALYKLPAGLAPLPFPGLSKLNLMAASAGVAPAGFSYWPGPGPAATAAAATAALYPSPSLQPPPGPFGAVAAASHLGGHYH
# Summary of the method: (§1)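 Beads coated with glutathione captured GST-fused human transcription factors that had been expressed in yeast, and the factors were then given DNA barcodes and pooled with a tag-only sample. The pools were incubated with 200 nmole of a random double-stranded 16-mer DNA library in Tris/NaCl/DTT/glycerol buffer for 30 min at room temperature, washed, crosslinked with 0.1% formaldehyde and proximity-ligated with BsaI/T4 ligase at 37 °C for 1 h. PCR amplification and Illumina NextSeq500 sequencing came last. Binding signal is each hexamer's read frequency for a factor divided by its frequency for the tag-only sample.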
# ETV5 = ETV5 (Homo sapiens, UniProt P41161 1-510); conditions: protein: recombinant; tags: N-terminal GST; dsDNA, one strand shown
# ETV5, sequence (P41161 whole entry): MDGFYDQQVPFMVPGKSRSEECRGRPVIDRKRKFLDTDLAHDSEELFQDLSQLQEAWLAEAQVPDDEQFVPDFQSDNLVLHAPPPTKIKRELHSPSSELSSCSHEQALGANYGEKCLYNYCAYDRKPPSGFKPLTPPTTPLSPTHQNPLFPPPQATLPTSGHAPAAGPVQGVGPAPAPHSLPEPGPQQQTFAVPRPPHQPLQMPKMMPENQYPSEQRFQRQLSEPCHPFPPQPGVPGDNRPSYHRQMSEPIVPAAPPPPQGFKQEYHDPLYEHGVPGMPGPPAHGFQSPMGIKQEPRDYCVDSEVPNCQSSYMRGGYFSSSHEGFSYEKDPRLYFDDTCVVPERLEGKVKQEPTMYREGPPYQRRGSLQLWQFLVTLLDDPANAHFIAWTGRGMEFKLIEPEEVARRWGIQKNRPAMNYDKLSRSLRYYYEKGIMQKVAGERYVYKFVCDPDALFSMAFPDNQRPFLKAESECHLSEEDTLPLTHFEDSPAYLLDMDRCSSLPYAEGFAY
# Summary of the method: as §1
# HSF1 = HSF1 (Homo sapiens, UniProt Q00613 1-529); conditions: protein: recombinant; tags: N-terminal GST; chain copies: 3; dsDNA, one strand shown
# HSF1, sequence (Q00613 whole entry): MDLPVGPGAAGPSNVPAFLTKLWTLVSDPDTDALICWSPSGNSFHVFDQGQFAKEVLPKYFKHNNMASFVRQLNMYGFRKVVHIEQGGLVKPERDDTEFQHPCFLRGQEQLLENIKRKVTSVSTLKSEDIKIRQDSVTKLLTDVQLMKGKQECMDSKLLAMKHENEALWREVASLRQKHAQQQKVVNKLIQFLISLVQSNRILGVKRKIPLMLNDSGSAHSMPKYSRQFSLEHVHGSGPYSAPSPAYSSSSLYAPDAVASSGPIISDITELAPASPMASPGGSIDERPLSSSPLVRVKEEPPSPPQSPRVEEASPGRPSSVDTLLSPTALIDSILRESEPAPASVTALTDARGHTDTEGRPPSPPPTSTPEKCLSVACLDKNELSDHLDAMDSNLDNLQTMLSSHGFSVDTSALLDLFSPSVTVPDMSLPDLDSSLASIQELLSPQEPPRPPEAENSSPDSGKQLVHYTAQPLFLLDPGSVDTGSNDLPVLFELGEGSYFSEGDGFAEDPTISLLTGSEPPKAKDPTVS
# Summary of the method: as §1
# SPIC = target: T2, SPIC (Homo sapiens, UniProt Q8N5J4 1-248); conditions: protein: recombinant; tags: N-terminal GST; dsDNA, one strand shown
# T2 sequence: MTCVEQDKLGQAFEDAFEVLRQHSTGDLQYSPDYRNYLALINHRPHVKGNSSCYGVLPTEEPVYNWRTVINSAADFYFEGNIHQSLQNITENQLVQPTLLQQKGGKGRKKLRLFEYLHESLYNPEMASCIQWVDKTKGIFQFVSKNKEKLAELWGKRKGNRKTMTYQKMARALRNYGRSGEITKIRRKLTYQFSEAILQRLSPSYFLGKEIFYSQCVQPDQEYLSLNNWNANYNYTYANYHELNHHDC
# Summary of the method: as §1
# ELF4 = ELF4 (Homo sapiens, UniProt Q99607 1-663); conditions: protein: recombinant; tags: N-terminal GST; dsDNA, one strand shown
# ELF4, sequence (Q99607 whole entry): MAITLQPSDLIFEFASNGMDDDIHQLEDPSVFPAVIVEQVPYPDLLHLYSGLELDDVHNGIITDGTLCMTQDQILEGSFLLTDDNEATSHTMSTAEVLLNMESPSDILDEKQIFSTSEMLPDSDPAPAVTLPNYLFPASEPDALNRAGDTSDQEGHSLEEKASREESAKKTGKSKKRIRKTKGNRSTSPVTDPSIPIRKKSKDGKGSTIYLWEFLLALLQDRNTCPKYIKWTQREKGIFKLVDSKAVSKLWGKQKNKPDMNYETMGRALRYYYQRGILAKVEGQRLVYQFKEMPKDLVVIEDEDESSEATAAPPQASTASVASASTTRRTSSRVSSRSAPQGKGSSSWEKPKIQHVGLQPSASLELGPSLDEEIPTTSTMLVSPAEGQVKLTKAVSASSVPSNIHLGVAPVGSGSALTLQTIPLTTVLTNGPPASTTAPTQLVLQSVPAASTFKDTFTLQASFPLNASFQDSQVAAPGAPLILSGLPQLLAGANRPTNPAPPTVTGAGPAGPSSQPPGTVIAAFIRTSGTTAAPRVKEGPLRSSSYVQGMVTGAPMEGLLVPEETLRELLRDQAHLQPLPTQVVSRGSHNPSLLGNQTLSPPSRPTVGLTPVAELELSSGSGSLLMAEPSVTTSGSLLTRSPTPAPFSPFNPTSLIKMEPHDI
# Summary of the method: as §1
# ELK4 = target: T3, ELK4 (Homo sapiens, UniProt P28324-2 1-405); conditions: protein: recombinant; tags: N-terminal GST; dsDNA, one strand shown
# T3 sequence: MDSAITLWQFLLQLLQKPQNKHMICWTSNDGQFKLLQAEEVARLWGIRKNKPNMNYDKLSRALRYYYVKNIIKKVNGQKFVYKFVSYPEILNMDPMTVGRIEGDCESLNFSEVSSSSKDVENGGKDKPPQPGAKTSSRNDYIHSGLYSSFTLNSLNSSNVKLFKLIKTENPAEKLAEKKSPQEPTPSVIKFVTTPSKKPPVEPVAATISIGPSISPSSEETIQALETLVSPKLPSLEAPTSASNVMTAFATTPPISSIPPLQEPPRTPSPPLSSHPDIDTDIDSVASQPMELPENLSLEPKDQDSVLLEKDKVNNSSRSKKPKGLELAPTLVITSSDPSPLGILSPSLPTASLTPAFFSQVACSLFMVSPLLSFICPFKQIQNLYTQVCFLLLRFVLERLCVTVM
# Summary of the method: as §1
# ETV2 = target: T4, ETV2 (Homo sapiens, UniProt O00321 1-342); conditions: protein: recombinant; tags: N-terminal GST; dsDNA, one strand shown
# T4 sequence: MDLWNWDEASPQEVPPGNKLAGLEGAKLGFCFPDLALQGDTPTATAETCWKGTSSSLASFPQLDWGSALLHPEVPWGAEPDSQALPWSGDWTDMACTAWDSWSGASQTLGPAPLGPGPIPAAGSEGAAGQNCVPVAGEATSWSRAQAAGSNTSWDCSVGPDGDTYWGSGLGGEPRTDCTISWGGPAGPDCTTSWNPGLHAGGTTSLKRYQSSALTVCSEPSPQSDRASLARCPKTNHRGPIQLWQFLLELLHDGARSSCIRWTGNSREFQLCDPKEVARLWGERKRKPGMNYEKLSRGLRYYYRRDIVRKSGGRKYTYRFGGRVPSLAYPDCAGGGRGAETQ
# Summary of the method: as §1
# ELF3 = target: T5, ELF3 (Homo sapiens, UniProt P78545 1-371); conditions: protein: recombinant; tags: N-terminal GST; dsDNA, one strand shown
# T5 sequence: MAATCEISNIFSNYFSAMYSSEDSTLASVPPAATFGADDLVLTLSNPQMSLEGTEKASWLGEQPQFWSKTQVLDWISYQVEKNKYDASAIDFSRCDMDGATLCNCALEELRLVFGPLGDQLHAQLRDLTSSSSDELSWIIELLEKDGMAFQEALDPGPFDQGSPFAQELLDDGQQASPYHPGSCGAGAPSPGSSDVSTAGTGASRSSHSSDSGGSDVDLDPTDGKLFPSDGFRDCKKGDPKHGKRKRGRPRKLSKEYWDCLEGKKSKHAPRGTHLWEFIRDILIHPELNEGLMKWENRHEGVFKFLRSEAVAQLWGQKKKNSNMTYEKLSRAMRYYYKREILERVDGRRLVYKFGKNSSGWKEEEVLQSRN
# Summary of the method: as §1
# CRX = CRX (Homo sapiens, UniProt O43186 1-299); conditions: protein: recombinant; tags: N-terminal GST; dsDNA, one strand shown
# CRX, sequence (O43186 whole entry): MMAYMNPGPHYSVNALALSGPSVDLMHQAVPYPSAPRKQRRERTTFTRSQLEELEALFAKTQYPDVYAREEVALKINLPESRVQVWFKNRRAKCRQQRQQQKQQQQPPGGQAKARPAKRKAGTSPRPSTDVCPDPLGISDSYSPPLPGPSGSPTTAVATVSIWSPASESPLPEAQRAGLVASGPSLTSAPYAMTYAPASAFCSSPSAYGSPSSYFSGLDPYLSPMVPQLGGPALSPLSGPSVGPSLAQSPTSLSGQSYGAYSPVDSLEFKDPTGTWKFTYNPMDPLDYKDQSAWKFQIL
# Summary of the method: as §1
# ETV1 = ETV1 (Homo sapiens, UniProt P50549 1-477); conditions: protein: recombinant; tags: N-terminal GST; dsDNA, one strand shown
# ETV1, sequence (P50549 whole entry): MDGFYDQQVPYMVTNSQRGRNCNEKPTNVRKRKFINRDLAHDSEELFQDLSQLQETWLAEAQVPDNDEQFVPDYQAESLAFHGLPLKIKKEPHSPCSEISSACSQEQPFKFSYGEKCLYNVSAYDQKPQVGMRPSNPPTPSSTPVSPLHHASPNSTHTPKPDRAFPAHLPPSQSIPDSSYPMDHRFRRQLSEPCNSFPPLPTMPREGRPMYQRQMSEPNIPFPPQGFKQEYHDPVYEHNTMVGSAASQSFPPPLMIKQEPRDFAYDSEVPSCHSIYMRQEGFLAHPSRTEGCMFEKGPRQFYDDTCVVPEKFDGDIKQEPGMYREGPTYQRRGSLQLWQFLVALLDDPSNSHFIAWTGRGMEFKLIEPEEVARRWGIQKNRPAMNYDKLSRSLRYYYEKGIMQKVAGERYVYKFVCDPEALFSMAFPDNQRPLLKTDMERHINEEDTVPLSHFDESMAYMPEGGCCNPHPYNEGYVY
# Summary of the method: as §1
# ERF = target: T6, ERF (Homo sapiens, UniProt P50548 1-548); conditions: protein: recombinant; tags: N-terminal GST; dsDNA, one strand shown
# T6 sequence: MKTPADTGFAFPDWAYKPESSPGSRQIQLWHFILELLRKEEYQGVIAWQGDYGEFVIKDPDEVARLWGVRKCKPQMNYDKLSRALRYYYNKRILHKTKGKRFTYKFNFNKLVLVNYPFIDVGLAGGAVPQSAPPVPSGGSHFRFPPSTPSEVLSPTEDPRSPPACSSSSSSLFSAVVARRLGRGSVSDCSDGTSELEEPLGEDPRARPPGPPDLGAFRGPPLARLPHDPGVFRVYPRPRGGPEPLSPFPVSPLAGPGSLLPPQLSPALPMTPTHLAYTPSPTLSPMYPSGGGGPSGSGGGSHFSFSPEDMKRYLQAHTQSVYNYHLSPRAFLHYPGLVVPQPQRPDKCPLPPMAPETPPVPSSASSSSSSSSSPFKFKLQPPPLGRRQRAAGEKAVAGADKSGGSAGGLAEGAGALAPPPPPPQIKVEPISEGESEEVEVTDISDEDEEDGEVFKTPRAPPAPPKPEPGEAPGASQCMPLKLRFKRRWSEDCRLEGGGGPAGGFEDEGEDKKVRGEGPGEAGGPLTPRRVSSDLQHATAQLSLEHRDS
# Summary of the method: as §1
# ETV3L = target: T7, ETV3L (Homo sapiens, UniProt Q6ZN32 1-361); conditions: protein: recombinant; tags: N-terminal GST; dsDNA, one strand shown
# T7 sequence: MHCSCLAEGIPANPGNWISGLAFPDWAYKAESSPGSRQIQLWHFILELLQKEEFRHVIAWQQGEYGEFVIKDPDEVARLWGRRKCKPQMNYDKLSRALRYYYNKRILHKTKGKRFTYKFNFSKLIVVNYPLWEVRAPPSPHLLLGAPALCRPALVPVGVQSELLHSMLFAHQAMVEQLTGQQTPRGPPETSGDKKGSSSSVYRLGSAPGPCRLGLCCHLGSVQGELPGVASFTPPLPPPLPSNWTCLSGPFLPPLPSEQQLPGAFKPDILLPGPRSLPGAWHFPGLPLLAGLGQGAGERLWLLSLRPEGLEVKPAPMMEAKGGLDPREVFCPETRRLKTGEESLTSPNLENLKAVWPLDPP
# Summary of the method: as §1
# ETS2 = target: T8, ETS2 (Homo sapiens, UniProt P15036 1-469); conditions: protein: recombinant; tags: N-terminal GST; dsDNA, one strand shown
# T8 sequence: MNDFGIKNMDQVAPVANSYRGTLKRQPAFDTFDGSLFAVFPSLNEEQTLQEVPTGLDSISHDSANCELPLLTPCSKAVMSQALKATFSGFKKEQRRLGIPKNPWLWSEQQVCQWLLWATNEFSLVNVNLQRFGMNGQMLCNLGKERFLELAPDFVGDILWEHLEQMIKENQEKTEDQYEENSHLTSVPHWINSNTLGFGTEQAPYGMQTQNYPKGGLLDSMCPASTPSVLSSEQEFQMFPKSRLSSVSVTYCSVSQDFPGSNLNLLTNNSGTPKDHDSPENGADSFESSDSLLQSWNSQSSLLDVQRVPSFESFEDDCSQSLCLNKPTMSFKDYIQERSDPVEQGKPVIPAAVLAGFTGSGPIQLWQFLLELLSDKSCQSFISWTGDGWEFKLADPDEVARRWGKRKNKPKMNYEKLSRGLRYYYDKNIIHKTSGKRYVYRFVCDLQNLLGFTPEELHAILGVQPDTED
# Summary of the method: as §1
# SPDEF = target: T9, SPDEF (Homo sapiens, UniProt O95238 1-335); conditions: protein: recombinant; tags: N-terminal GST; dsDNA, one strand shown
# T9 sequence: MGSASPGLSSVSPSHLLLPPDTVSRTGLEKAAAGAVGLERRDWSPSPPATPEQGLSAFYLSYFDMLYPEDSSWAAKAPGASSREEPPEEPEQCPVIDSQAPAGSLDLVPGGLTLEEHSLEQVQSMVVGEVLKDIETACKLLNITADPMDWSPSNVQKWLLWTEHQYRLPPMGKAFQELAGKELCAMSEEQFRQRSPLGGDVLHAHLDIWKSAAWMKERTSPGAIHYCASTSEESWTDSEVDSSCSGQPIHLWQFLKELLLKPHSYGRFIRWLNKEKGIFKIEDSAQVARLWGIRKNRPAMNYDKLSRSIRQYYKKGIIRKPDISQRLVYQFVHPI
# Summary of the method: as §1
# ETV7 = target: T10, ETV7 (Homo sapiens, UniProt Q9Y603 1-341); conditions: protein: recombinant; tags: N-terminal GST; dsDNA, one strand shown
# T10 sequence: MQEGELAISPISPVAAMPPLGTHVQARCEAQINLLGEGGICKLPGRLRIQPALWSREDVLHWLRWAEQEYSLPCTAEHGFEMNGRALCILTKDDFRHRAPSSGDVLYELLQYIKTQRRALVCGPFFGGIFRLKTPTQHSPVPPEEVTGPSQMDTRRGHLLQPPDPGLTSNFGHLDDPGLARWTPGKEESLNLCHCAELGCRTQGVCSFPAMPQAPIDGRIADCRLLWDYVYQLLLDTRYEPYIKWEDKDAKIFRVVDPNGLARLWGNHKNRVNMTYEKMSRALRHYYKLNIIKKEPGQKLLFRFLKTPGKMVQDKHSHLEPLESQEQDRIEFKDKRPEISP
# Summary of the method: as §1
# ELF5 = target: T11, ELF5 (Homo sapiens, UniProt Q9UKW6-2 1-255); conditions: protein: recombinant; tags: N-terminal GST; dsDNA, one strand shown
# T11 sequence: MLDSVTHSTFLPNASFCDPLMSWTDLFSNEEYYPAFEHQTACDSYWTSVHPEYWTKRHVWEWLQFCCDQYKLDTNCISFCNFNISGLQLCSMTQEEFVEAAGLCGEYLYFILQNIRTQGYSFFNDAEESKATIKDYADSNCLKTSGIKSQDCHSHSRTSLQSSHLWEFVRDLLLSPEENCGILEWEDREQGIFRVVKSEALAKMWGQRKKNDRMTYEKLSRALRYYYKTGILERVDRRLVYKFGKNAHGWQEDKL
# Summary of the method: as §1
# ETV3 = target: T12, ETV3 (Homo sapiens, UniProt P41162-2 1-143); conditions: protein: recombinant; tags: N-terminal GST; dsDNA, one strand shown
# T12 sequence: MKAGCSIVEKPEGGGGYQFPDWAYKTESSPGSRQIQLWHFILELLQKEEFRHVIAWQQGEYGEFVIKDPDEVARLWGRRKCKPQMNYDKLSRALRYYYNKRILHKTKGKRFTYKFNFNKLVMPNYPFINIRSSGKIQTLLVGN
# Summary of the method: as §1
# ETV6 = ETV6 (Homo sapiens, UniProt P41212 1-452); conditions: protein: recombinant; tags: N-terminal GST; dsDNA, one strand shown
# ETV6, sequence (P41212 whole entry): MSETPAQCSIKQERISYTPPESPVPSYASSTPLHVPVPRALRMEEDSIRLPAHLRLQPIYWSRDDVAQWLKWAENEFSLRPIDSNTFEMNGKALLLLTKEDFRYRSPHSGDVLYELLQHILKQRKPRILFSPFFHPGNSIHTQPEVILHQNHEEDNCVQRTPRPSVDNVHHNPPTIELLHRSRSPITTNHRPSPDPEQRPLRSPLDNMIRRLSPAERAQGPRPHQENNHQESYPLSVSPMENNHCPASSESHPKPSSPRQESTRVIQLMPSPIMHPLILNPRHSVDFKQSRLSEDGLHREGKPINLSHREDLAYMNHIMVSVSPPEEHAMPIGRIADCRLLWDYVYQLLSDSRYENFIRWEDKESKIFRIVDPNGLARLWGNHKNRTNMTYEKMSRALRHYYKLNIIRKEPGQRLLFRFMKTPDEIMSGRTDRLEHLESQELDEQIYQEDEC
# Summary of the method: as §1
sequence,measurement,setting,value
AATTAG,binding signal,FEV,"1.07 fold enrichment (6-mer frequency, TF over GST control)"
same,binding signal,ETV5,"1.12 fold enrichment (6-mer frequency, TF over GST control)"
same,binding signal,HSF1,"1.39 fold enrichment (6-mer frequency, TF over GST control)"
same,binding signal,SPIC,"1.08 fold enrichment (6-mer frequency, TF over GST control)"
same,binding signal,ELF4,"1.15 fold enrichment (6-mer frequency, TF over GST control)"
same,binding signal,ELK4,"1.14 fold enrichment (6-mer frequency, TF over GST control)"
same,binding signal,ETV2,"1.12 fold enrichment (6-mer frequency, TF over GST control)"
same,binding signal,ELF3,"1.13 fold enrichment (6-mer frequency, TF over GST control)"
same,binding signal,CRX,"1.69 fold enrichment (6-mer frequency, TF over GST control)"
same,binding signal,ETV1,"1.14 fold enrichment (6-mer frequency, TF over GST control)"
same,binding signal,ERF,"1.15 fold enrichment (6-mer frequency, TF over GST control)"
same,binding signal,ETV3L,"1.12 fold enrichment (6-mer frequency, TF over GST control)"
same,binding signal,ETS2,"1.09 fold enrichment (6-mer frequency, TF over GST control)"
same,binding signal,SPDEF,"1.06 fold enrichment (6-mer frequency, TF over GST control)"
same,binding signal,ETV7,"1.25 fold enrichment (6-mer frequency, TF over GST control)"
same,binding signal,ELF5,"1.1 fold enrichment (6-mer frequency, TF over GST control)"
same,binding signal,ETV3,"1.19 fold enrichment (6-mer frequency, TF over GST control)"
same,binding signal,ETV6,"1.13 fold enrichment (6-mer frequency, TF over GST control)"
